Screening results from PubChem BioAssay.
Most compounds without a hit are left out; they make up all but 3.6% or so of the library.
Nrf2 inh – blocks Nrf2 signaling; AID 504444; hit rate 2.1% among 360,000; A549 ARE-Fluc reporter, luciferase luminescence, 18-24 h; Potency, µM (top dose mostly 46 µM), without a hit: at the top dose activity change, negative = inhibition, usual class: inhibitors; note: % is set by controls: 0 for no effect and ±100 for the full control effect; nearly all actives have a fitted effect of over 60% in size
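Cells were seeded and rested 2 h, then exposed to compounds for 18-24 h. CellTiter-Fluor was read first as a viability measure. BugLite was added 15 min before the final luminescent read of ARE-luciferase activity in A549 cells.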
Nrf2 ARE act – Nrf2 pathway activation; AREc32 ARE-luciferase reporter (MCF7-derived line), luminescence, 24 h; Potency, µM (series often up to 46.1 µM), for inactives: top-dose activation, actives largely listed as activators; hit rate 0.31% among 410,000; AID 624171; note: % of control where 0% means no effect; nearly all actives have a fitted effect of over 65% in size
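AREc32 cells carrying an ARE-driven firefly luciferase, 1000 cells/well in OPTI-MEM with 5% FBS, dosed after overnight attachment and incubated 24 hr at 37 deg C. Steady-Glo luminescence read after 30 min at RT.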
TGFb SMAD3 inh – TGF-b pathway inhibition; hit rate 1.2% among 410,000; Potency, µM (doses to about 46.1 µM), for inactives: top-dose activity, negative = inhibition, actives largely listed as inhibitors; HepG2 CAGA-GFP TGF-b/SMAD3 reporter, GFP fluorescence, 18 h; TGF-beta stimulated, 500 pg/mL final; note: % is set by controls: 0 for no effect and ±100 for the full control effect; nearly all actives have a fitted effect of over 65% in size
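First, reporter cells (HEPG2 CAGA-GFP) rested 2 h at 37 degrees C. Next, compounds were pinned in and TGF-beta added to 500 pg/mL final. After 18 h, GFP was imaged per cell and summed per well.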
A549 tox-1 – counter-screen for Nrf2 inhibitors: cytotoxicity in A549 cells. A549 ARE-Fluc cells, CellTiter-Fluor viability, 18-24 h. Potency, µM (titrated, usually from 46 µM), for the others: at the top dose activity change, negative = cytotoxicity, usual class: inhibitors. hit rate 0.16% among 390,000. AID 504648; note: % is set by controls: 0 for no effect and ±100 for the full control effect
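Cytotoxicity counterscreen: CellTiter-Fluor fluorescence was measured in A549 ARE_Fluc cells after 18-24 h of compound exposure in a concentration series. The subsequent BugLite luminescent read reports ARE-luciferase activity.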
HepG2 tox – kills HepG2 cells in TGF-b inhibitor counter-screen; HepG2 CAGA-GFP viability, ATP luminescence, 18 h; Potency, µM (titrated, usually from 46.1 µM), for the others: at the top dose activity change, negative = cytotoxicity, hits mostly cytotoxic; hit rate 0.76% among 410,000; AID 588856
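HepG2 CAGA-GFP cells (1000/well, DMEM with 1% FBS) received compound, then TGF-beta at 500 pg/mL final, and were incubated 18 hours at 37 degrees C. Viability was read by CellTiter-Glo luminescence. Media-only wells were set as complete cell-killing and DMSO as no toxicity.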
FLuc enzyme inh – blocks purified firefly luciferase in Nrf2 counterscreen | shares compounds with Nrf2 inh | purified firefly luciferase, luminescence inhibition | Potency, µM (titrated, usually from 57.5 µM), for the others: top-dose activity change, negative = inhibition, usual class: inhibitors | hit rate 4% among 1,400 | AID 720522; note: % is set by controls: 0 for no effect and ±100 for the full control effect; nearly all actives have a fitted effect of over 65% in size
Target sequence (P08659 whole entry, looked up): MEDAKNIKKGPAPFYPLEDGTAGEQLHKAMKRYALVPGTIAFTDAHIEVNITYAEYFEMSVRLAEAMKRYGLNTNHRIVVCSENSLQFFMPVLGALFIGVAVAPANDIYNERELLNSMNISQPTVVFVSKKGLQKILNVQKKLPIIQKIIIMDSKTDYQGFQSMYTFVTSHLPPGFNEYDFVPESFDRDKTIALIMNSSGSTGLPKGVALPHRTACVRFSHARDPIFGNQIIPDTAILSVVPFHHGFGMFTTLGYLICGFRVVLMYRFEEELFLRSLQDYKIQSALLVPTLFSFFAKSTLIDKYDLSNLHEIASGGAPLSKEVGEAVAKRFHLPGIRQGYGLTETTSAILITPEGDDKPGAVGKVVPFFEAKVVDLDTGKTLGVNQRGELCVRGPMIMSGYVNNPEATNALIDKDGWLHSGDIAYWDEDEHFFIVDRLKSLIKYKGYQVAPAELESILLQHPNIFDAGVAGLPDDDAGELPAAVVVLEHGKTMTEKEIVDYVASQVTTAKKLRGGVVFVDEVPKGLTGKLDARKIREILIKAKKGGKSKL
A549 tox-2 – A549 cytotoxicity, Nrf2 inhibitor counterscreen; shares compounds with Nrf2 inh; A549 ARE-Fluc cells, cytotoxicity counterscreen; Potency, µM (top dose mostly 46.1 µM), for the others: at the top dose activity change, negative = cytotoxicity, usual class: inhibitors; hit rate 2% among 1,400; AID 720523;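 note: cells exposed to compounds for 18 to 24 hours; % is set by controls: 0 for no effect and ±100 for the full control effect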
ARE-Fluc inh – Nrf2 inhibition confirmed, A549 ARE-luciferase | shares compounds with Nrf2 inh | A549 ARE-firefly luciferase reporter, luminescence | Potency, µM (doses to about 46.1 µM), without a hit: top-dose activity change, negative = inhibition, actives largely listed as inhibitors | hit rate 74% among 1,400; note: % is set by controls: 0 for no effect and ±100 for the full control effect; nearly all actives have a fitted effect of over 65% in size
* marks the source's active call; other numbers are inactive results; ? = inconclusive; / = no result shown; ! = not confirmed by another sample. Calls come from the whole dose curve; as a rule, active = well fitted curve in the direction sought with a large enough effect; inconclusive = small, poorly fitted or top-dose-only effect, or another doubt; inactive = no such curve, though single readings can be large; an effect the other way counts as inactive or inconclusive. Potency is the fitted concentration of half-maximal effect.

SMILES | Nrf2 inh | Nrf2 ARE act | TGFb SMAD3 inh | A549 tox-1 | HepG2 tox | FLuc enzyme inh | A549 tox-2 | ARE-Fluc inh
C[C@]12CCC3C(CC[C@H]4CC(=O)CC[C@]34C)C1CCC2=O (stereo not given in full) | -5.3% | 0.5% | 2.3% | -0.6% | 3.9% | / | / | /
CC(C)c1ccc2c(c1)C(N1CCNCC1)Cc1ccc(F)cc1S2 (stereo not given) | 1.4% | -3.1% | 17.8µM* | 6.0% | -91.2% | / | / | /
CCCCn1c(O)c(C=Nc2c(C)n(C)n(-c3ccccc3)c2=O)c(=O)[nH]c1=O | -11.0% | -0.4% | 0.5% | -1.2% | 2.9% | / | / | /
Cc1ccc(C(=O)Oc2cc(N)n(S(=O)(=O)c3ccc(F)cc3)n2)cc1 | 1.84µM* | -2.0% | 0.6% | 8.4% | 0.4% | -16.6% | -7.2% | 1.64µM*
C=CCn1c(O)c(C(C)=NCC2CCCO2)c(=O)[nH]c1=O (stereo not given) | -1.0% | 0.0% | 1.6% | -1.8% | -6.2% | / | / | /
Fc1ccc(C(OCCN2CCCC2)c2ccc(F)cc2)cc1 | 5.3% | 0.3% | 9.4% | -12.1% | -4.5% | / | / | /
C[C@]12CC[C@H]3[C@@H](CC[C@]4(O)C[C@@H](O)CC[C@]34C=O)[C@@]1(O)CC[C@@H]2C1=CC(=O)OC1 | 0.259µM* | -2.8% | 7.08µM* | ? | -65.3% | 1.3% | -55.2% | 0.411µM*
CCOC(=O)c1ccc(S(=O)(=O)n2c(=O)oc3ccccc32)cc1 | -1.0% | 0.4% | ? | -2.0% | 4.3% | / | / | /
C[C@H]1CCCC=CC2C[C@H](O)C[C@@H]2[C@H](O)C=CC(=O)O1 (stereo not given in full) | / | / | 0.126µM* | / | -43.1% | 1.4% | ? | 0.231µM*
COc1ccc(-c2nc(CSCC(=O)N3CCN(c4ccc(F)cc4)CC3)c(C)o2)cc1 | 3.26µM* | -0.3% | -40.8% | -8.0% | -3.6% | -12.2% | -24.0% | 7.31µM*
Cc1ccc(-c2cc(-c3ccc(C)cc3)[n+](C)o2)cc1 | 5.17µM* | 0.3% | 7.08µM* | ? | -30.2% | -19.6% | -17.5% | 3.66µM*
CCCCCCn1c(=O)c(C(=O)Nc2cnccn2)c(O)c2ccccc21 | 4.11µM* | 0.0% | -8.9% | ? | -5.0% | -0.9% | ? | 5.17µM*
Cc1ccc(C)c(N2CCN(C(=O)CCS(=O)(=O)c3ccc4c(c3)oc(=O)n4C)CC2)c1 | 20.6µM*! | 0.1% | -17.8% | 12.4% | -10.2% | / | / | /
CCN(CC)C(=O)c1ccc(NC(=O)c2cccc(S(=O)(=O)N3CCN(Cc4ccccc4)CC3)c2)cc1 | 2.06µM* | -0.2% | ? | ? | 8.0% | 0.1% | -7.5% | 8.2µM*
CC(=O)c1ccc(N2CCN(S(=O)(=O)c3cc(-c4onc(C)c4C)ccc3C)CC2)cc1 | 9.2µM* | 0.6% | ? | -0.7% | -20.8% | 2.1% | 0.7% | 6.51µM*
CCc1ccc(-c2nc(CSCC(=O)N3CCN(c4ccc(F)cc4)CC3)c(C)o2)cc1 | 7.31µM* | 0.4% | -14.0% | -20.2% | -25.7% | -14.3% | -7.3% | /
COC(=O)C1=C(c2ccc(Cl)c(C(F)(F)F)c2)C[C@@H]2CC[C@H]1N2C(=O)N1CCCC1 | ? | 1.1% | -24.3% | 1.6% | -10.2% | / | / | /
CC12CCC3C(CCC4(O)CC(O)CCC34C=O)C1(O)CCC2C1=CC(=O)OC1 (stereo not given) | 0.461µM* | -2.5% | ? | ? | -39.5% | 2.2% | ? | 0.411µM*
